This is an account of results in ChEMBL document CHEMBL1961873, “Compounds: GSK PKIS; Assays: Nanosyn kinase panel” (2012).

Assay [1] has as its target Serine/threonine-protein kinase MARK2 (Homo sapiens) (UniProt Q7KZI7). The conditions noted are these: at 1 µM.
In assay [2] the target is PAS domain-containing serine/threonine-protein kinase (Homo sapiens) (UniProt Q96RG2). The conditions noted are these: at 0.1 µM.
Assay [3] has the same target. The note with it: at 1 µM.
The target in assay [4] is Phosphorylase b kinase gamma catalytic chain, skeletal muscle/heart isoform (Homo sapiens) (UniProt Q16816). The note with it: at 0.1 µM.
For assay [5] the target is unchanged. The note with it: at 1 µM.
The target in assay [6] is T1, Phosphorylase b kinase gamma catalytic chain, liver/testis isoform (Homo sapiens) (UniProt P15735).
T1 sequence (whole entry): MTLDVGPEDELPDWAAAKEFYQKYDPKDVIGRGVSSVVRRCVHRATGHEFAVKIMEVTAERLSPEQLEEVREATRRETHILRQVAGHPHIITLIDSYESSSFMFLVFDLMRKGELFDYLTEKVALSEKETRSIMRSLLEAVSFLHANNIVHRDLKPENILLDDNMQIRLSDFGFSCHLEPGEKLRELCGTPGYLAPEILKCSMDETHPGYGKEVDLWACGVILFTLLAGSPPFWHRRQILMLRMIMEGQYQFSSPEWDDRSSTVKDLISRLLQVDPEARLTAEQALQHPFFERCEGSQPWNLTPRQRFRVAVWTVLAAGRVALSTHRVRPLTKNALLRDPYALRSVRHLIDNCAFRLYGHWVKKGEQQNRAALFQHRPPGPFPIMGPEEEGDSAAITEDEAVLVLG
The conditions noted are these: at 0.1 µM.

Assay [7] deals with T1, Phosphorylase b kinase gamma catalytic chain, liver/testis isoform (Homo sapiens). The conditions noted are these: at 1 µM.
Assay [8] addresses Serine/threonine-protein kinase pim-1 (Homo sapiens) (UniProt P11309). The conditions noted are these: at 0.1 µM.
Assay [9] shares this target. The conditions noted are these: at 1 µM.
For assay [10], the target named is Serine/threonine-protein kinase pim-2 (Homo sapiens) (UniProt Q9P1W9). The conditions noted are these: at 0.1 µM.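 Also: reported value is the mean percent inhibition of PIM2, measured in the GSK PKIS kinase inhibitor set screen.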
Chain of Serine/threonine-protein kinase pim-2 (Homo sapiens) (Q9P1W9 whole entry, looked up): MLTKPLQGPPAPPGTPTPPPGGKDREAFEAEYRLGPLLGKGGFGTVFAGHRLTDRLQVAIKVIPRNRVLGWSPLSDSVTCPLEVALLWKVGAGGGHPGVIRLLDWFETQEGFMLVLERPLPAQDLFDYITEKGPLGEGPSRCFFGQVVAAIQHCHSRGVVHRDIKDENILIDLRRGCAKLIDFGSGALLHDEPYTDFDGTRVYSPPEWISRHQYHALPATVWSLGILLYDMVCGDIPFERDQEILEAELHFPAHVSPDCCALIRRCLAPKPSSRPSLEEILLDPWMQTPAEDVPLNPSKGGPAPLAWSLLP

Chain of PAS domain-containing serine/threonine-protein kinase (Homo sapiens) (Q96RG2 whole entry, the tested form may be a part): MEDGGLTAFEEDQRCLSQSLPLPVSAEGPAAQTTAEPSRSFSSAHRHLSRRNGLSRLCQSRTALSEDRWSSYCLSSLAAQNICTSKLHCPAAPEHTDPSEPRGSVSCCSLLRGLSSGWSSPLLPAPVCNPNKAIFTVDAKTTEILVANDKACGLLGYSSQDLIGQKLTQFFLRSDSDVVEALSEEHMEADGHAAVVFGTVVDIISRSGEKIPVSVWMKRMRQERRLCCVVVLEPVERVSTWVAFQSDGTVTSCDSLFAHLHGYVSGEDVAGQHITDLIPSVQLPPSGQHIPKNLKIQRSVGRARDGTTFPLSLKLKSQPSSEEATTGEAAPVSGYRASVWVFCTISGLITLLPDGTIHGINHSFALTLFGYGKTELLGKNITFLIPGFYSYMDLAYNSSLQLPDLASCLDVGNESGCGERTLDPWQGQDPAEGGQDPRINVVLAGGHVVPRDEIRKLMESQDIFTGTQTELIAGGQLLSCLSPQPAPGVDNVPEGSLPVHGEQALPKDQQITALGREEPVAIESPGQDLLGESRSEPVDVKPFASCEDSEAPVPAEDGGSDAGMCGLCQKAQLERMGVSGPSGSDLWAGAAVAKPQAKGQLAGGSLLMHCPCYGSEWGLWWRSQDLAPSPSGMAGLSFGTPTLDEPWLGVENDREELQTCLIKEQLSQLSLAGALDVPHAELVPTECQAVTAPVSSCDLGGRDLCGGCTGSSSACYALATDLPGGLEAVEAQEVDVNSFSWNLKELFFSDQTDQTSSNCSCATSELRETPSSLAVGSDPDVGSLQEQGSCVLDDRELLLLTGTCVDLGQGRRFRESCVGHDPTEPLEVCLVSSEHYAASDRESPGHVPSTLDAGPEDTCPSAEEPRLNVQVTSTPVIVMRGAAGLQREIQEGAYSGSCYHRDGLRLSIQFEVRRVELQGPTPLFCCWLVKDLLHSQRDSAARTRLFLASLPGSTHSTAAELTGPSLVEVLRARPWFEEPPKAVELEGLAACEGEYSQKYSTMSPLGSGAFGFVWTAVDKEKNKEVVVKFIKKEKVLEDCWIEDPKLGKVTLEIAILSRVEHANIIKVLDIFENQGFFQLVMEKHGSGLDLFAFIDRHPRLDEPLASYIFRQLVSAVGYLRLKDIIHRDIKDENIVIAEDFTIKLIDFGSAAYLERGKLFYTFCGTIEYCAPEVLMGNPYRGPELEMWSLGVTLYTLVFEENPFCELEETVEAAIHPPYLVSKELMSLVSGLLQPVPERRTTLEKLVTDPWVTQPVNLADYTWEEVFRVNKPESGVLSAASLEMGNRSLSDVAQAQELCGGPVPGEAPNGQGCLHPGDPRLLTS
Chain of Phosphorylase b kinase gamma catalytic chain, skeletal muscle/heart isoform (Homo sapiens) (Q16816 whole entry, looked up, canonical isoform): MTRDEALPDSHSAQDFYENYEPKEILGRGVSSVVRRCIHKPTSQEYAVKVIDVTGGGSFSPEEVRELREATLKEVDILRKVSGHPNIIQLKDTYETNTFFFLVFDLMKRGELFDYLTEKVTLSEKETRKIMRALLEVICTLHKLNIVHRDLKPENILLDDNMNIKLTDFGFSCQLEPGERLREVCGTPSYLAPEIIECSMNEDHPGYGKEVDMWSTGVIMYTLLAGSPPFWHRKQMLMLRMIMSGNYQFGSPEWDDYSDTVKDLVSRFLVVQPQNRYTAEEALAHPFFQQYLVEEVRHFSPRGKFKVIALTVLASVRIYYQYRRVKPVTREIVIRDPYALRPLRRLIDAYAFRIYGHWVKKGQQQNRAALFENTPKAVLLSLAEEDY
Chain of Serine/threonine-protein kinase MARK2 (Homo sapiens) (Q7KZI7 whole entry, the tested form may be a part): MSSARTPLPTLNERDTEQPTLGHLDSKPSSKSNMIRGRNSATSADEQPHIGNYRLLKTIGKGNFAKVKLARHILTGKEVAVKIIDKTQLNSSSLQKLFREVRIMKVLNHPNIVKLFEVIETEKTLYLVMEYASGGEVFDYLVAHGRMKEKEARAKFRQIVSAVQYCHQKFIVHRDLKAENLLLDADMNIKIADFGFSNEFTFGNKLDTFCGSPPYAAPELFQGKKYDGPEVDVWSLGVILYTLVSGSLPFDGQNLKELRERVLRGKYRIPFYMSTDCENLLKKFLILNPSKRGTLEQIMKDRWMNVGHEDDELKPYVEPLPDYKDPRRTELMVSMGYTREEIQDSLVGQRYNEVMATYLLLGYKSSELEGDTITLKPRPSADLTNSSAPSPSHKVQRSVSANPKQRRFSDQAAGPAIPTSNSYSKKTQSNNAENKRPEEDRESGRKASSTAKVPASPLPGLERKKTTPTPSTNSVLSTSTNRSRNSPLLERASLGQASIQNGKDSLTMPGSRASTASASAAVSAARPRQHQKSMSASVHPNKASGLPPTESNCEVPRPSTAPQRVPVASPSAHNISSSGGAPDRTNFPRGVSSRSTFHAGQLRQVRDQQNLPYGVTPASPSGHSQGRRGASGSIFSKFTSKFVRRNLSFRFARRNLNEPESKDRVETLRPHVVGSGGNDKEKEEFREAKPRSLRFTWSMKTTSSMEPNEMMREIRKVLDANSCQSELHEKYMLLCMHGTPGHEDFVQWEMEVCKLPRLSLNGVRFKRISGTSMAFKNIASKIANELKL
Chain of Serine/threonine-protein kinase pim-1 (Homo sapiens) (P11309 whole entry, looked up): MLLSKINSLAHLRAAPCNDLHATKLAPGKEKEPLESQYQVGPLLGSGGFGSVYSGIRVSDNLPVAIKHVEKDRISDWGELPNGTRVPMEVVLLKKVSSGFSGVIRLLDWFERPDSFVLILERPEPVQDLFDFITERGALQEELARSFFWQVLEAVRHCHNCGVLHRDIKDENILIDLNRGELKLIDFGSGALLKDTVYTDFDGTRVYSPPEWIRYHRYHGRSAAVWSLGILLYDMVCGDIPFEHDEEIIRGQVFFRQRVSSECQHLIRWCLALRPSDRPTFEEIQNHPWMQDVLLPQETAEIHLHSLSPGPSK

Regarding `CCS(=O)(=O)c1ccc(OC)c(Nc2ncc(-c3cccc(-c4ccccc4F)c3)o2)c1`, the inhibition (commonly the drop in the measured response relative to a control, in per cent) is 0.68% in assay [1]; -0.22% in assay [2]; -0.96% in [3]; 1.99% in [4]; 9.38% in [5]; 0.01% in [6]. For the same molecule, the inhibition in assay [7] is -0.67%; in [8], -0.29%; in assay [9], 5.63%; in assay [10], 0.1%.
As to `O=C(Nc1n[nH]c2nc(-c3ccc(O)cc3)c(Br)cc12)C1CC1`, the inhibition came to 5.24% in [1]; 0.21% in assay [2]; 0.71% in assay [3]; 7.64% in assay [4]; 10.7% in assay [5]; 6.68% in assay [6]. Besides, the inhibition amounted to 7.34% in assay [7], 19.7% in assay [8], 65.5% in assay [9] and 45.5% in assay [10].
Take `CS(=O)(=O)CCNCc1ccc(-c2ccc3ncnc(Nc4ccc(OCc5ccccc5)c(Br)c4)c3c2)o1`: the inhibition was -0.56% in assay [1]; -0.29% in assay [2]; 0.16% in assay [3]; 7% in assay [4]; 3.21% in [5]; 5.03% in assay [6]. The inhibition in [7] was 4.55%; in [8], -0.99%; in assay [9], -0.09%; in assay [10], -3.07%.
`CN1CCN(CCCNc2nc3ccc(Oc4ccc(NC(=O)Nc5cc(C(F)(F)F)ccc5F)cc4)cc3[nH]2)CC1`: the inhibition was 2.75% in assay [1]; 1.07% in [2]; -1.18% in assay [3]; -0.01% in [4]; 0.68% in assay [5]; 2.23% in [6]. Also, the inhibition in [7] was -0.8%; in assay [8] it was 0.7%; in assay [9], 0.87%; in assay [10], -1.87%.
On to `Cc1nnc(-c2ccc(C)c(-c3ccc(C(=O)NCc4ccc(Cl)cc4)cc3)c2)o1`, for which the inhibition was 2.93% in [1]; -0.31% in assay [2]; 0.36% in [3]; 4.66% in [4]; 5.75% in assay [5]; 5.44% in assay [6]. Also, the inhibition in assay [7] was 5.11%; in [8] it was 0.2%; in assay [9] it was 1.19%; in [10], -3.59%.
Regarding `O=C(Nc1ccc(Oc2ccc3[nH]c(NC(=O)c4ccccc4)nc3c2)cc1)Nc1cc(C(F)(F)F)ccc1F`, the inhibition in [1] turned out to be 1.49%; in [2], 0.68%; in assay [3], 0.73%; in assay [4], 1.45%; in assay [5], 7.47%; in [6], 3.99%. For the same molecule, the inhibition in [7] was 4.6%; in [8] it was 0.97%; in [9], 0.07%; in assay [10], -0.34%.
As to `NS(=O)(=O)c1ccc(Nc2cc(-c3ccc(O)c(F)c3)n[nH]2)cc1`, the inhibition in [1] was 7.38%; in assay [2], -0.77%; in [3], -1.58%; in [4], -0.19%; in [5], 16%; in assay [6] it was -5.86%. Moreover, the inhibition in [7] is -3.66%; in assay [8], -1.13%; in [9], 0.95%; in [10], -0.39%.
`c1ccc(-c2n[nH]cc2-c2ccnc(-c3ccc(OCCN4CCOCC4)cc3)c2)nc1`: the inhibition in assay [1] is 6.97%; in assay [2] it was 4.29%; in assay [3], 2.12%; in [4] it was 3.14%; in [5], 5.98%; in assay [6], -1.14%. The inhibition in assay [7] is -3.23%; in assay [8], 1.29%; in [9] it was 1.87%; in assay [10] it was 7.01%.
With `O=C1Nc2ccc(I)cc2C1=Cc1cc(Br)c(O)c(Br)c1`, the inhibition was 2.16% in assay [1]; -2.03% in assay [2]; -1.55% in assay [3]; -0.98% in assay [4]; 3.92% in assay [5]; 4.05% in assay [6]. Further, the inhibition in assay [7] amounted to 4.75%; in [8] it was 2.05%; in [9], 11.4%; in assay [10], 0.13%.
For the molecule `COc1cc(C)c(N(C)C(=O)CN(C)C)cc1Nc1nc(Nc2cccc(F)c2C(N)=O)c2cc[nH]c2n1`, the inhibition was 1.79% in [1]; 0.61% in assay [2]; -1.13% in [3]; -1.13% in assay [4]; 2.95% in assay [5]; 3.64% in [6]. Besides, the inhibition in assay [7] is -0.16%; in assay [8] it was 1.05%; in [9], 3.33%; in assay [10] it was -3.42%.
Regarding `Fc1ccc(-c2c(-c3ccncc3)nc3n2CCS3)cc1`, the inhibition is 1.79% in [1]; -0.68% in assay [2]; -0.44% in assay [3]; 4.14% in [4]; 4.63% in [5]; 1.99% in [6]. Further, the inhibition in assay [7] is 3.28%; in assay [8] it was -0.78%; in [9], 0.06%; in assay [10] it was -3.15%.
Turning to `COc1cc2ncn(-c3cc(OCc4ccccc4C(F)(F)F)c(C(C)=O)s3)c2cc1OC`, the inhibition in assay [1] turned out to be 1.04%; in assay [2] it was 0.79%; in assay [3], 1%; in assay [4] it was 2.96%; in assay [5] it was 2.39%; in assay [6], 4.43%. For the same molecule, the inhibition is 4.18% in assay [7], -0.09% in assay [8], 0.89% in assay [9] and 0.28% in assay [10].
`CCc1nccc2c1nc(-c1nonc1N)n2CC`: the inhibition in assay [1] is 1.67%; in [2], 0.71%; in [3], 0.86%; in assay [4], 3.65%; in assay [5], 1.98%; in assay [6], -0.2%. Further, the inhibition in assay [7] is -2.03%; in [8] it was 0.32%; in assay [9], 1.23%; in assay [10], 0.4%.
As for `COC(=O)Nc1nc2ccc(Sc3ccc(NC(=O)Nc4cc(C(F)(F)F)ccc4F)cc3)cc2[nH]1`, the inhibition was -0.67% in assay [1]; 1.15% in assay [2]; 2% in assay [3]; 8.5% in assay [4]; -0.17% in [5]; 1.59% in assay [6]. In addition, the inhibition in assay [7] is 0.05%; in assay [8] it was 33.7%; in [9], -0.09%; in [10], -0.3%.
Consider `CN(C)CCCNc1nccc(-c2c(-c3ccc(F)cc3)nn3cc(C(F)(F)F)ccc23)n1`, for which the inhibition in assay [1] is 2.71%; in [2] it was 0.83%; in assay [3], -0.37%; in assay [4], -0.27%; in assay [5], 2.68%; in [6], 2.52%. The inhibition was 0.17% in assay [7], 0.62% in assay [8], 1.32% in [9] and -3.76% in assay [10].
In the case of `COc1ccc(C2=C(N3CCc4ccccc43)C(=O)NC2=O)cc1`, the inhibition in assay [1] is 1.74%; in assay [2] it was 0.07%; in [3] it was -0.29%; in assay [4] it was 3.26%; in assay [5] it was 6.35%; in assay [6] it was 7.25%. Moreover, the inhibition in [7] is 4.69%; in assay [8], 0.52%; in assay [9], 4.09%; in assay [10], 0.18%.
As to `Cc1ccc(C(=O)NC(C)C)cc1-c1ccc(C(=O)NCC2CC2)cc1`, the inhibition in [1] is 2.12%; in [2], 0.53%; in assay [3], 0.4%; in [4], -0.31%; in assay [5] it was 1.18%; in [6], -5.49%. Besides, the inhibition is -6.57% in [7], 0.13% in assay [8], 0.56% in [9] and 0.1% in [10].
`CN(C)c1ccc2c(c1)/C(=C/Nc1ccc(S(N)(=O)=O)cc1)C(=O)N2`: the inhibition in assay [1] is 18.6%; in assay [2] it was -0.32%; in assay [3], -0.69%; in assay [4] it was 15.3%; in assay [5] it was 49.3%; in [6] it was 2.06%. For the same molecule, the inhibition in assay [7] came to 13.8%; in assay [8], 1.26%; in assay [9], 1.23%; in assay [10], 0.23%.
Regarding `Cc1ccc(C(=O)NC2CCC2)cc1-c1ccc(C(=O)NCC2CC2)cc1`, the inhibition in assay [1] is 0.79%; in assay [2] it was 0.3%; in [3] it was -1.21%; in [4], 2.32%; in assay [5] it was 2.85%; in assay [6] it was 3.61%. Moreover, the inhibition in assay [7] is 2%; in [8] it was 0.78%; in [9] it was 1.55%; in assay [10] it was -0.51%.
For `COc1cc2ncn(-c3cc(OCCc4ccccc4)c(C(N)=O)s3)c2cc1OC`, the inhibition is 2.11% in assay [1]; 0.16% in assay [2]; -0.56% in assay [3]; 3.81% in [4]; 2.4% in assay [5]; 1.37% in [6]. Further, the inhibition in assay [7] was 0.33%; in assay [8], -0.26%; in [9], -0.29%; in assay [10], -0.04%.
